# Assay results taken from the supplement of paper PMC3334620.
# In all, about 33,000 sequences were measured (“E-score (-0.5 to 0.5)”: median about -0.0014, highest 2% from about 0.25 on). The full list was thinned out, with the highest values kept by preference.
# Target: T1, Cad1 (UniProt P24813)
# T1 sequence: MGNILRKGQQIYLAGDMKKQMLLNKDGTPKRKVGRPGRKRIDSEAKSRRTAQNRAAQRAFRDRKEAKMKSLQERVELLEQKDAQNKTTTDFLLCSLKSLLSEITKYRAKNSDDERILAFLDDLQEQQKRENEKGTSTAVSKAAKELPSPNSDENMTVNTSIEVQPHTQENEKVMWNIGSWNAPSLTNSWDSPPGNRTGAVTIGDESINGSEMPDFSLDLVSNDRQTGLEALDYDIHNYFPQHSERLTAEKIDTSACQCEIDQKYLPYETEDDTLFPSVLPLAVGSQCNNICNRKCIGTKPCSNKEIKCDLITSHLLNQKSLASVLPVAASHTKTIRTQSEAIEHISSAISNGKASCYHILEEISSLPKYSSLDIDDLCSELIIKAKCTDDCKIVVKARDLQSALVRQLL
# Assay: PBM E-score (8-mer binding enrichment) (E-score (-0.5 to 0.5)); higher = stronger / more preferred TF binding
# Details: protein concentration: 100 nM; construct: GST-full length
# Description: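 Universal 'all 10-mer' protein binding microarrays (Agilent AMADID 015681) probed with GST-tagged S. cerevisiae TFs (full-length or DBD) made by in vitro transcription/translation (PURExpress), about 100-200 nM. Bound TF was detected with fluorescent anti-GST. Each ungapped 8-mer (which stands for itself and its reverse complement) is scored by the PBM enrichment score (E-score), a modified Wilcoxon-Mann-Whitney statistic from -0.5 to +0.5, computed with the Universal PBM Analysis Suite. Scale: above 0.35 generally sequence-specific binding.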
row,Sequence,PBM E-score
1,ACATATAC,0.0911
2,CCTGATTC,0.0985
3,AACGCGCT,0.0463
4,ACTTGTGG,-0.0436
5,AATTTGTC,0.31
6,CACACTTC,0.0239
7,TGGGAACA,-0.0827
8,AATCCGGA,0.306
9,AACAATAA,0.211
10,ATCAGCAT,0.192
11,CCCAAAAA,-0.0252
12,ACTTCCAC,0.00186
13,ATTACGTA,0.392
14,AATTCGTC,0.274
15,TCCGCGAA,0.202
16,CAACGCGC,0.311
17,AGATCCCT,-0.312
18,AATATAGC,0.0229
19,ATTCAAGA,0.0376
20,TATGCGCA,0.0953
21,CAACATGA,0.144
22,AACGATAC,0.0534
23,GTAGATAA,0.251
24,CCTATTAC,-0.0089
25,ACAAGAAT,0.00675

row,Sequence,PBM E-score
1,TGCATACA,0.0433
2,GCCTTATA,-0.0929
3,AATCCGAC,0.00376
4,TGCTAGCA,0.263
5,CAGCTGAC,0.182
6,ATTTTTCC,0.0266
7,TGCTCCAA,0.0768
8,CTTTGAAA,0.116
9,ATATTACA,0.347
10,CTTCGCGC,0.263
11,CAGACAAC,0.0003
12,ACGTAGGG,-0.284
13,CAATATAC,0.0244
14,CCAATTAG,0.223
15,TACATGTA,0.27
16,ACTGCACT,0.0895
17,AATTATCA,0.266
18,AAACTAAG,0.166
19,GGAACTAC,-0.0515
20,GCTTTGAA,0.108
21,ATCAATTA,0.255
22,AGGTGCAA,-0.0504
23,AAATTTGT,0.277
24,TACTTATA,0.0796
25,CTCCTACC,-0.236

row,Sequence,PBM E-score
1,GTTACAAA,0.223
2,GCATTTAA,0.0157
3,ATAATTCG,0.168
4,CCCCTAAC,-0.15
5,GCTGACAC,0.247
6,CTGGAGGA,-0.121
7,CTTCTCGA,0.0254
8,CATTGAGA,-0.109
9,CTGCGCGA,0.13
10,CCACCATA,-0.0653
11,TAATACTA,0.303
12,CATTACAC,0.0518
13,GGCATAAC,0.0911
14,AACGCCGG,-0.0998
15,ACGTTGGG,0.0171
16,ACGGTACA,0.0323
17,AATCTCAT,0.0796
18,CTTAACAC,0.127
19,CCTTATCA,0.257
20,CCTAATTA,0.156
21,GTTACTAA,0.374
22,CAGCCATG,-0.077
23,ATAAGCAT,0.0827
24,CCAGCGTA,-0.0528
25,AAACCGCA,-0.213

row,Sequence,PBM E-score
1,AAGAGTCG,0.0695
2,AAAGATAT,0.277
3,CTAGACCA,0.00762
4,CAACGCGG,0.0152
5,CCGAACAA,0.107
6,ATTACAGA,0.152
7,ACAAACAT,0.145
8,ACAAATAA,0.206
9,AATATATT,0.322
10,CCTAGCAC,-0.199
11,CATAACTC,-0.0187
12,GGCGCTGA,-0.0921
13,ATGGCCAG,0.273
14,AGTACGCG,0.26
15,ATGAATCA,0.0957
16,AATGCGCA,0.342
17,CTTGGTAA,0.0981
18,GCATAGAA,0.0802
19,CGTAAGCA,0.232
20,AACGGATG,-0.0154
21,ATTACTCA,0.325
22,AATATGTA,0.206
